From PubChem BioAssay
Anthrax LF inh2 – blocks Bacillus anthracis lethal factor protease | multiplex microsphere protease cleavage assay, LF | 360,000 tested, 0.12% active | inhibition, % at 10 µM | AID 588501
Autofluor counter – counter-screen for toxin protease inhibitors: compound fluorescence; compound autofluorescence counterscreen, microsphere flow cytometry; stronger effect = higher value; fluorescence intensity (test concentration not listed); 360,000 tested, 3.1% active; AID 624483; in the data active = fluorescence intensity above about 16000; inconclusive = no clear call, values can overlap the other calls
MazEF act – activators of E. coli MazEF toxin-antitoxin RNase; P0AE70; FAM/BHQ RNA-DNA oligo cleavage fluorescence, 5 h; activation, % at 20 µM; 350,000 tested, 0.32% active; AID 504720; in the data active = activation above about 50%
BoNT-A LC inh2 – inhibitors of Botulinum neurotoxin A light chain protease. multiplex microsphere protease substrate cleavage, flow cytometry. inhibition, % at 10 µM. 360,000 tested, 0.17% active
BoNT-F LC inh – blocks Botulinum neurotoxin F light chain protease; Multiplex microsphere protease cleavage assay, flow cytometry; inhibition, % at 10 µM; 360,000 tested, 0.22% active; in the data active = inhibition above about 35%, passing the limit was not always enough; inconclusive = no clear call, values can overlap the other calls
VHR inh abs – blocks human VHR1 dual specificity phosphatase | P51452 | recombinant VHR phosphatase, pNPP absorbance | inhibition, % at 13.3 µM | 290,000 tested, 0.52% active | AID 1654; in the data active = inhibition above about 50%
Numbers stand for hits. Rows were chosen to be rich in hits. Some 4.1% of all compounds tested hit in one or more screens of this group. Cut-off read from the data, not from the text of the source, unless noted: active = inhibition above about 30%; inconclusive = no clear call, values can overlap the other calls; inactive = below that.

Results for Cc1cccc(OCCCc2c(C)n[nH]c2C)c1 ?
Anthrax LF inh2: inactive; Autofluor counter: 22053; MazEF act: inactive; BoNT-A LC inh2: inconclusive; BoNT-F LC inh: inactive; VHR inh abs: inactive

What do the screens show for `Cc1cc(C)c(NC(=S)N2CCN(c3ccc([N+](=O)[O-])cn3)CC2)cc1C`?
Anthrax LF inh2: inactive; Autofluor counter: inactive; MazEF act: inactive; BoNT-A LC inh2: inactive; BoNT-F LC inh: inactive; VHR inh abs: inactive

Results for C=CCN1CCN(C(=O)CSc2ccccc2)CC1 ?
Anthrax LF inh2: inactive; Autofluor counter: inactive; MazEF act: inactive; BoNT-A LC inh2: inactive; BoNT-F LC inh: inconclusive; VHR inh abs: 57

What do the screens show for `Cc1c(C(=O)NCc2cccnc2)oc2c1C(=O)CC(C)(C)C2`?
Anthrax LF inh2: inactive; Autofluor counter: 21305; MazEF act: inactive; BoNT-A LC inh2: inactive; BoNT-F LC inh: inactive; VHR inh abs: inactive

Results for CC1CCC/C(=N\NC(=O)COc2ccccc2Cl)C1 (configuration not stated) ?
Anthrax LF inh2: inactive; Autofluor counter: inactive; MazEF act: inactive; BoNT-A LC inh2: inactive; BoNT-F LC inh: inactive; VHR inh abs: 51

What do the screens show for `COc1cccc(-c2ncc3ccccc3c2COC(=O)c2ccc(C(F)(F)F)cc2)c1`?
Anthrax LF inh2: inactive; Autofluor counter: inactive; MazEF act: inactive; BoNT-A LC inh2: inactive; BoNT-F LC inh: inactive

Results for CN(C)c1ncc(C(=O)O)cn1 ?
Anthrax LF inh2: inactive; Autofluor counter: 16816; MazEF act: inactive; BoNT-A LC inh2: inactive; BoNT-F LC inh: inactive; VHR inh abs: inactive

Results for Cc1cccc(NC(=O)c2ccc(N3CCOCC3)c([N+](=O)[O-])c2)n1 ?
Anthrax LF inh2: inactive; Autofluor counter: inactive; MazEF act: inactive; BoNT-A LC inh2: inactive; BoNT-F LC inh: inactive; VHR inh abs: inactive

Results for CCc1c(C)nc2cc(-c3ccccc3)[nH]n2c1=O ?
Anthrax LF inh2: inactive; Autofluor counter: inactive; MazEF act: inactive; BoNT-A LC inh2: inactive; BoNT-F LC inh: 36.2; VHR inh abs: inactive

Results for CSc1nsc(SC)c1NC(=O)OCC1CCCO1 (configuration not stated) ?
Anthrax LF inh2: inactive; Autofluor counter: 21471; MazEF act: inactive; BoNT-A LC inh2: inactive; BoNT-F LC inh: inactive; VHR inh abs: inactive

Results for CCCCC(=O)N(C)c1c(C)nc2ccc(C(=O)N3CCN(c4ccccc4)CC3)cn12 ?
Anthrax LF inh2: inactive; Autofluor counter: inactive; BoNT-A LC inh2: inactive; BoNT-F LC inh: inactive

What do the screens show for `Cn1c(=O)cc(OCCCC(=O)N2CCCCC2)c2ccccc21`?
Anthrax LF inh2: inactive; Autofluor counter: 22743; MazEF act: inactive; BoNT-A LC inh2: inactive; BoNT-F LC inh: inactive; VHR inh abs: inactive

Results for CCOC(=O)C1=C(C)Nc2ccccc2N/C1=N\S(=O)(=O)c1ccccc1 ?
Anthrax LF inh2: inactive; Autofluor counter: inconclusive; MazEF act: inactive; BoNT-A LC inh2: inactive; BoNT-F LC inh: inactive

How did O=S(=O)(Nc1cc(Cl)ccn1)c1ccc(Cl)cc1 do in these assays?
Anthrax LF inh2: inactive; Autofluor counter: 17683; MazEF act: inactive; BoNT-A LC inh2: inactive; BoNT-F LC inh: inactive; VHR inh abs: inactive

How did Cc1cc(C(=O)NN)c2cc(Br)ccc2n1 do in these assays?
Anthrax LF inh2: inactive; Autofluor counter: inactive; MazEF act: inactive; BoNT-A LC inh2: inactive; BoNT-F LC inh: inactive; VHR inh abs: inactive

What do the screens show for `CCCSc1cc(=O)n(-c2ccccc2)nc1C(=O)O`?
Anthrax LF inh2: inactive; Autofluor counter: inactive; MazEF act: inactive; BoNT-A LC inh2: inactive; BoNT-F LC inh: inactive; VHR inh abs: inactive

What do the screens show for `CN(C)CCCn1c(=S)[nH]c2ccccc2c1=O`?
Anthrax LF inh2: inactive; Autofluor counter: inactive; MazEF act: inactive; BoNT-A LC inh2: inactive; BoNT-F LC inh: inactive; VHR inh abs: inactive

How did CC(C)Oc1ccc(CNC(=O)C2CCN(C(=O)N3CCOc4ccccc43)CC2)cc1 do in these assays?
Anthrax LF inh2: inactive; Autofluor counter: inactive; MazEF act: inactive; BoNT-A LC inh2: inactive; BoNT-F LC inh: inactive; VHR inh abs: inactive

What do the screens show for `CSCCC1NC(=O)C(C(C)=NNC(N)=O)=C1O` (configuration not stated)?
Anthrax LF inh2: inactive; Autofluor counter: inactive; MazEF act: inactive; BoNT-A LC inh2: inactive; BoNT-F LC inh: inactive

Results for Cc1c(NC(=O)CSc2nnc(C(C)Oc3ccc(Cl)cc3)n2-c2ccccc2)c(=O)n(-c2ccccc2)n1C (configuration not stated) ?
Anthrax LF inh2: inactive; Autofluor counter: 18398; MazEF act: inactive; BoNT-A LC inh2: inactive; BoNT-F LC inh: inactive; VHR inh abs: inactive

What do the screens show for `CC(=O)Nc1cccc(-c2cccc3nccn23)c1`?
Anthrax LF inh2: inactive; Autofluor counter: inactive; BoNT-A LC inh2: inactive; BoNT-F LC inh: inactive

How did FC(F)(F)c1ccc(CN2CCCCCC2)cc1 do in these assays?
Anthrax LF inh2: inactive; Autofluor counter: inactive; MazEF act: inactive; BoNT-A LC inh2: inactive; BoNT-F LC inh: inactive; VHR inh abs: 52

How did O=C(O)c1ccc([N+](=O)[O-])c2c1C(=O)c1ccccc1C2=O do in these assays?
Anthrax LF inh2: inactive; Autofluor counter: 20562; MazEF act: inactive; BoNT-A LC inh2: inconclusive; BoNT-F LC inh: inconclusive

What do the screens show for `CNC(=O)C1=NCCCc2cc(OC)c(OC)cc21`?
Anthrax LF inh2: inactive; Autofluor counter: 20275; MazEF act: inactive; BoNT-A LC inh2: inconclusive; BoNT-F LC inh: inactive; VHR inh abs: inactive

How did O=C(OCc1cn([C@H]2CN(C(=O)C3CCCCC3)[C@@H](c3ccc(Cl)cc3)C[C@@H]2O)nn1)c1ccccc1 do in these assays?
Anthrax LF inh2: inactive; Autofluor counter: inactive; MazEF act: inactive; BoNT-A LC inh2: inactive; BoNT-F LC inh: inactive

How did CC(C)Oc1ccc(C(=O)NC2(C(F)(F)F)N=C3SCCN3C2=O)cc1 (configuration not stated) do in these assays?
Anthrax LF inh2: inactive; Autofluor counter: 20653; MazEF act: inactive; BoNT-A LC inh2: inconclusive; BoNT-F LC inh: inactive; VHR inh abs: inactive

What do the screens show for `O=C(c1ccccc1)c1nc2c(n1O)CCCCC2`?
Anthrax LF inh2: inactive; Autofluor counter: inactive; MazEF act: inactive; BoNT-A LC inh2: inactive; BoNT-F LC inh: inactive; VHR inh abs: inactive

Results for CCOC(=O)[C@]12CCCC=C1N(Cc1cccc3ccccc13)C(=O)[C@H](CC(=O)NCc1ccc(OC)c(OC)c1)C2 ?
Anthrax LF inh2: inactive; Autofluor counter: inactive; BoNT-A LC inh2: inactive; BoNT-F LC inh: inactive

How did CCc1ccc(CN2CCN(S(=O)(=O)Cc3ccccc3)CC2)cc1 do in these assays?
Anthrax LF inh2: inactive; Autofluor counter: inactive; MazEF act: inactive; BoNT-A LC inh2: inactive; BoNT-F LC inh: inactive; VHR inh abs: inactive

What do the screens show for `CCC(=O)N1CCN(c2ccc(Cl)cc2NC(=O)c2ccc(N3CCCC3)c([N+](=O)[O-])c2)CC1`?
Anthrax LF inh2: inactive; Autofluor counter: 18754; MazEF act: inactive; BoNT-A LC inh2: inactive; BoNT-F LC inh: inactive; VHR inh abs: inactive
